Shown are actives, neighbours in structure and some others; about 2.9% of the full set was active somewhere.
PAFAH2 inh = inhibitors of human PAFAH2; Q99487; recombinant PAFAH2, FP-rhodamine activity probe, fluorescence polarization; inhibition, % at 3.39 µM; hit rate 0.99% among 340,000;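 active = inhibition above the mean over all tested compounds plus 3 SD, cut at about 30% in these data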;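 also: inhibitors block probe labeling of enzyme so polarization drops; 0% = enzyme with DMSO and 100% = wells lacking PAFAH2 protein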
pPAFAH inh = inhibitors of human plasma PAF acetylhydrolase (pPAFAH). inhibition, % at 3.39 µM. recombinant pPAFAH, FP-rhodamine probe fluorescence polarization. hit rate 1.5% among 330,000. Q13093;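 active = inhibition above the mean inhibition across the screen plus 3 SD, cut at about 25% in these data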;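 also: inhibitors block binding of the rhodamine activity-based probe so polarization drops; 0% = enzyme with DMSO and 100% = wells lacking pPAFAH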
PAFAH1B2 inh = PAFAH1B2 (human) inhibition. AID 492953. P68402. recombinant PAFAH1B2, FP-rhodamine activity probe, fluorescence polarization. inhibition, % at 3.39 µM. hit rate 1.2% among 340,000;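 active = inhibition above the mean of all tested compounds plus 3 SD, cut at about 24% in these data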;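 also: 0% = enzyme with DMSO and 100% = wells lacking PAFAH1B2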
Fam108B counter = blocks mouse Fam108B hydrolase in RBBP9 counter-screen; hit rate 0.33% among 300,000; recombinant Fam108B, FP-Rh probe fluorescence polarization; AID 1947; inhibition, % at 9.51 µM;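 active = inhibition above the screen mean inhibition plus 3 SD, computed separately per campaign, cut at about 18% in these data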;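 also: inhibitors lower polarization as less probe binds the enzyme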
PAFAH1B3 FP inh = PAFAH1B3 (human) inhibition | recombinant PAFAH1B3, FP-rhodamine probe, fluorescence polarization | inhibition, % at 3.39 µM | hit rate 0.28% among 340,000 | AID 492972;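 active = inhibition above the screen-wide average of all tested compounds plus 3 SD, cut at about 25% in these data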;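 also: 0% = enzyme with DMSO only and 100% = wells lacking PAFAH1B3 protein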
Target sequence (Q15102 whole entry, looked up): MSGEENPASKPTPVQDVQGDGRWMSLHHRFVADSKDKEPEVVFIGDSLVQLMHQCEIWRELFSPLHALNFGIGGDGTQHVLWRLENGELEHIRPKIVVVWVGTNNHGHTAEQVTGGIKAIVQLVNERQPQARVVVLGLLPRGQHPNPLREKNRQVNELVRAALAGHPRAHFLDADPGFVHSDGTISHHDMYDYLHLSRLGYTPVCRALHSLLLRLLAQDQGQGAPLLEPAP
PME-1 primary = blocks human protein phosphatase methylesterase 1; Q9Y570; recombinant PME-1, FP-Rh probe fluorescence polarization; inhibition, % at 5.9 µM; hit rate 0.53% among 320,000; AID 2130;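 active = inhibition above the campaign mean of all compounds plus 3 SD, cut at about 26% in these data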;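 also: competitive labeling of PME-1 active site by serine hydrolase directed probe; 0% = PME-1 with DMSO and 100% = wells lacking PME-1 enzyme; inhibitors block probe labeling so polarization falls and inhibition rises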
Target sequence (Q9Y570 whole entry, looked up): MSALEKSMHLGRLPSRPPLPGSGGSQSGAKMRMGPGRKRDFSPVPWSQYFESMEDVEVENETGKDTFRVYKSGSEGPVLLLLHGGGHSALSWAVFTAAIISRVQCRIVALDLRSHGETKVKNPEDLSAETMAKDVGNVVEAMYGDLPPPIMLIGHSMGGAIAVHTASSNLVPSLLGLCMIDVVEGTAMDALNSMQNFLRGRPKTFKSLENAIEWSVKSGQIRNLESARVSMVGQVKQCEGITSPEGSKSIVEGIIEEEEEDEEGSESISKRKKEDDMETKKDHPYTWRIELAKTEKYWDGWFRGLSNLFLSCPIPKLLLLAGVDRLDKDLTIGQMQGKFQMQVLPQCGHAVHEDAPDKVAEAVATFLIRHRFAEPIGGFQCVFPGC
PAFAH2 confirm = confirmation of human PAFAH2 inhibitors; shares compounds with PAFAH2 inh; recombinant PAFAH2, FP-rhodamine activity probe, fluorescence polarization; inhibition, % at 3.39 µM; hit rate 65% among 2,300;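 active = mean inhibition over three repeats above a set limit taken from the earlier primary screen, cut at about 30% in these data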;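 also: inhibitor blocks binding of rhodamine activity probe so polarization falls; 0% = enzyme with DMSO and 100% = wells lacking PAFAH2 protein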
* marks the source's active call; other numbers are inactive results.

Results for O=C(COC(=O)/C=C/c1cccs1)Nc1nc(-c2ccccc2)cs1 ?
PAFAH2 inh: 4.9; pPAFAH inh: 5.6; PAFAH1B2 inh: -1.3; Fam108B counter: -5.9; PAFAH1B3 FP inh: 9.4; PME-1 primary: 2.1

What do the screens show for `Cn1ccc2c([N+](=O)[O-])cccc2c1=O`?
PAFAH2 inh: 1.9; pPAFAH inh: -2.5; PAFAH1B2 inh: -0.7; Fam108B counter: -0.2; PAFAH1B3 FP inh: -0.6; PME-1 primary: 1.0

Results for Cc1cccc(C)c1OCC(=O)NCc1ccccc1 ?
PAFAH2 inh: -3.8; pPAFAH inh: 3.3; PAFAH1B2 inh: 1.0; Fam108B counter: -3.0; PAFAH1B3 FP inh: 3.6; PME-1 primary: 1.6

What do the screens show for `C[C@@H]1CN([C@H](C)CO)C(=O)c2cc(NS(=O)(=O)c3cccs3)ccc2O[C@H]1CN(C)Cc1ccccc1`?
PAFAH2 inh: 2.2; pPAFAH inh: 7.1; PAFAH1B2 inh: 2.9; PAFAH1B3 FP inh: 7.7

What do the screens show for `COc1ccc(NS(=O)(=O)c2ccc(NC(=O)c3ccccn3)cc2)cc1`?
PAFAH2 inh: 5.0; pPAFAH inh: 6.0; PAFAH1B2 inh: 0.5; PAFAH1B3 FP inh: 1.1; PME-1 primary: -0.9

How did NNc1nc(C(F)(F)F)nc2ccccc12 do in these assays?
PAFAH2 inh: -1.5; pPAFAH inh: 4.0; PAFAH1B2 inh: 0.1; Fam108B counter: 3.9; PAFAH1B3 FP inh: -7.0; PME-1 primary: -0.8

How did CC(C)(C)OC(=O)n1cc(C(=O)c2ccccc2O)cn1 do in these assays?
PAFAH2 inh: 84.2*; pPAFAH inh: 0.1; PAFAH1B2 inh: 0.3; Fam108B counter: -1.1; PAFAH1B3 FP inh: 8.3; PME-1 primary: -3.9; PAFAH2 confirm: 69.1*

What do the screens show for `CCN1C(=O)c2ccc(-c3nc4ccccc4c(=O)o3)cc2C1=O`?
PAFAH2 inh: 34.9*; pPAFAH inh: -2.7; PAFAH1B2 inh: 2.0; Fam108B counter: 4.2; PAFAH1B3 FP inh: 10.6; PME-1 primary: 0.1; PAFAH2 confirm: 62.8*

How did CCOc1ccc(CCNC(=O)Cc2ccc(NC3=NC4CS(=O)(=O)CC4S3)cc2)cc1 (stereo not given) do in these assays?
PAFAH2 inh: -7.6; pPAFAH inh: -4.6; PAFAH1B2 inh: 2.5; Fam108B counter: 3.3; PAFAH1B3 FP inh: -6.0; PME-1 primary: -3.1

How did CC(C)C(=O)NC(=O)COC(=O)/C=C/c1cccs1 do in these assays?
PAFAH2 inh: 53.5*; pPAFAH inh: 5.1; PAFAH1B2 inh: 1.8; Fam108B counter: -0.7; PAFAH1B3 FP inh: 7.0; PME-1 primary: -4.5; PAFAH2 confirm: 42.4*

Results for Cc1ccc(C(=O)OCC(=O)Nc2ccccc2C(F)(F)F)cc1S(=O)(=O)N1CCOCC1 ?
PAFAH2 inh: 62.9*; pPAFAH inh: 8.2; PAFAH1B2 inh: 2.7; Fam108B counter: 0.5; PAFAH1B3 FP inh: 0.9; PME-1 primary: 0.0; PAFAH2 confirm: 57.1*

What do the screens show for `CCCC(=O)Nc1ccc(C(=O)n2ccc(C)n2)cc1`?
PAFAH2 inh: 48.9*; pPAFAH inh: 3.1; PAFAH1B2 inh: 3.9; Fam108B counter: 3.5; PAFAH1B3 FP inh: -1.7; PME-1 primary: 3.7; PAFAH2 confirm: 40.7*

Results for COc1cc(/C=C/C(=O)OCC(=O)NCc2ccc(F)cc2)ccc1O ?
PAFAH2 inh: 69.3*; pPAFAH inh: 9.2; PAFAH1B2 inh: 4.2; PAFAH1B3 FP inh: 5.0; PAFAH2 confirm: 56.3*

What do the screens show for `N=C1/C(=C/c2cccn2-c2ccc([N+](=O)[O-])cc2)C(=O)N=C2SC=CN12`?
PAFAH2 inh: -2.3; pPAFAH inh: 20.5; PAFAH1B2 inh: -4.6; Fam108B counter: -6.5; PAFAH1B3 FP inh: -3.4; PME-1 primary: -11.7

How did COC(=O)CSc1nc(NC#N)nc(NC(C)(C)C)n1 do in these assays?
PAFAH2 inh: -6.0; pPAFAH inh: 1.8; PAFAH1B2 inh: 22.9; Fam108B counter: -0.7; PAFAH1B3 FP inh: 4.9; PME-1 primary: 0.8

How did O=C(COC(=O)c1ccccc1Br)Nc1ccc(F)cc1 do in these assays?
PAFAH2 inh: 76.1*; pPAFAH inh: 11.9; PAFAH1B2 inh: 5.4; Fam108B counter: 0.0; PAFAH1B3 FP inh: 5.1; PME-1 primary: -5.0; PAFAH2 confirm: 69.6*

How did CCOc1ccc(CCNC(=O)CSCc2ccc(C)cc2)cc1OCC do in these assays?
PAFAH2 inh: -4.3; pPAFAH inh: 5.0; PAFAH1B2 inh: 0.8; Fam108B counter: 1.1; PAFAH1B3 FP inh: 9.8; PME-1 primary: -1.6

How did CNS(=O)(=O)c1cccc(C(=O)NCC2(N3CCCCC3)CCCCC2)c1 do in these assays?
PAFAH2 inh: 5.6; pPAFAH inh: 4.7; PAFAH1B2 inh: 10.1; Fam108B counter: 0.7; PAFAH1B3 FP inh: 6.3; PME-1 primary: -2.2

How did CCOC(=O)n1cc(C(=O)c2ccccc2O)cn1 do in these assays?
PAFAH2 inh: 20.4; pPAFAH inh: 5.3; PAFAH1B2 inh: -3.3; Fam108B counter: -0.8; PAFAH1B3 FP inh: -1.2; PME-1 primary: -7.6

Results for CC(C)Cc1csc(NC(=O)c2ccc(F)cc2)c1C(=O)O ?
PAFAH2 inh: 36.6*; pPAFAH inh: 9.0; PAFAH1B2 inh: 2.9; Fam108B counter: -2.8; PAFAH1B3 FP inh: 2.8; PME-1 primary: -0.5; PAFAH2 confirm: 21.1

What do the screens show for `COc1ccc(C(=O)OCC(=O)Nc2ccc(Cl)c(C(F)(F)F)c2)c(OC)c1OC`?
PAFAH2 inh: 67.7*; pPAFAH inh: 20.6; PAFAH1B2 inh: 3.4; Fam108B counter: -8.3; PAFAH1B3 FP inh: -2.5; PME-1 primary: -6.1; PAFAH2 confirm: 76.8*

Results for COc1ccc(-n2nnnc2SCC(=O)N2CCCC2=O)cc1 ?
PAFAH2 inh: 0.2; pPAFAH inh: -1.0; PAFAH1B2 inh: 4.8; PAFAH1B3 FP inh: 2.8; PME-1 primary: -6.2

Results for CCn1c(COc2ccccc2C)nnc1SCc1nc2ccccc2c(=O)[nH]1 ?
pPAFAH inh: 0.0; Fam108B counter: -4.8; PME-1 primary: 4.0

How did COc1cc2nc(COc3ccccc3[N+](=O)[O-])oc(=O)c2cc1OC do in these assays?
PAFAH2 inh: 50.5*; pPAFAH inh: 4.9; PAFAH1B2 inh: 0.6; Fam108B counter: 3.7; PAFAH1B3 FP inh: 5.5; PME-1 primary: -8.6; PAFAH2 confirm: 69.0*

Results for O=C(COC(=O)c1ccccc1C(=O)c1ccccc1)NCCc1ccc(Cl)cc1Cl ?
PAFAH2 inh: 70.9*; pPAFAH inh: 13.3; PAFAH1B2 inh: 3.5; Fam108B counter: -4.4; PAFAH1B3 FP inh: 6.9; PME-1 primary: 4.2; PAFAH2 confirm: 58.0*

How did COc1ccc(C(=O)N(C)Cc2ccon2)cc1OC1CCN(C(C)C)CC1 do in these assays?
PAFAH2 inh: 5.1; pPAFAH inh: 1.2; PAFAH1B2 inh: 2.7; Fam108B counter: -2.1; PAFAH1B3 FP inh: 13.5; PME-1 primary: -2.6
